Experimental findings from the supplement of paper PMC13380429 are described below.

Experiment [1] has as its system Vero E6 infected with SARS-CoV-2. Description: morphology score (similarity to uninfected cells); higher = more like uninfected cells. The note with it: 24 h.
Experiment [2] has the same test system. The experiment is described as follows: SARS-CoV-2 infection rate relative to infected DMSO; higher = more infection, active = 60 or less. The note with it: 24 h.

With `CNC1CC(N)C(O)C(OC2OC(CO)C(O)C3OC4(OC(C(N)CO)C(O)C(O)C4O)OC23)C1O` (stereo not given) [Hygromycin B] (10 µM), in experiment [1], the morphology score is 0.0213. The SARS-CoV-2 infection rate in experiment [2] was 86.5% (inactive).

Compound `CC(C)NCC(O)COc1cccc2[nH]c3ccccc3c12` (stereo not given) [carazolol] (10 µM) registered a morphology score in experiment [1] of -0.011. Also, the SARS-CoV-2 infection rate in experiment [2] is 91.5% (inactive).

In experiment [1], `OC[C@H]1O[C@@H](O[C@@H]2[C@@H](CO)OC(O)(CO)[C@H]2O)[C@H](O)[C@@H](O)[C@H]1O` (mixture of isomers) [lactulose] (10 µM) yielded a morphology score of -0.0368. Further, in experiment [2], the SARS-CoV-2 infection rate was 97.5% (inactive).

For the compound `C[C@@H](Oc1ccc(Cl)cc1)c1ccnc2ncnn12` (10 µM), in experiment [1], the morphology score was -0.0401. For the same compound, the SARS-CoV-2 infection rate in experiment [2] is 112% (inactive).

As to `C1Cc2[nH]nc(-c3nn[nH]n3)c2C1` (10 µM), the morphology score in experiment [1] is -0.0417. The SARS-CoV-2 infection rate in experiment [2] was 109% (inactive).

Regarding `O[C@H]1CC[C@H](Nc2ncc3nc(Nc4c(F)cc(F)cc4F)n([C@H]4CCOC4)c3n2)CC1` (0.833333 µM), the morphology score in experiment [1] was determined as 0.103. Also, the SARS-CoV-2 infection rate in experiment [2] is 101% (inactive).

Take `CCOC(=O)[C@H](CCc1ccccc1)N[C@@H](C)C(=O)N1Cc2ccccc2C[C@H]1C(=O)O` [quinapril] (10 µM): in experiment [1], the morphology score is -0.145. In addition, the SARS-CoV-2 infection rate in experiment [2] was 109% (inactive).

As to `O=C(Oc1ccccc1)c1ccccc1O` [phenyl-salicylate] (10 µM), in experiment [1], the morphology score was -0.0306. Besides, in experiment [2], the SARS-CoV-2 infection rate was 103% (inactive).

Regarding `Cc1cccc(-c2[nH]c(C(C)(C)C)nc2-c2ccc3nccnc3c2)n1` (10 µM), the morphology score in experiment [1] is -0.0319. Besides, in experiment [2], the SARS-CoV-2 infection rate was 100% (inactive).

Take `Nc1ccc2ncnc(NCCc3ccc(Oc4ccccc4)cc3)c2c1` (10 µM): in experiment [1], the morphology score is -0.17. Besides, the SARS-CoV-2 infection rate in experiment [2] was 102% (inactive).

On to `CNC(=O)c1ccc2cc([C@@]3(O)CCn4cncc43)ccc2c1` [orteronel] (10 µM), for which the morphology score in experiment [1] came out at 0.0827. Besides, in experiment [2], the SARS-CoV-2 infection rate is 106% (inactive).

In the case of `CC(=O)O[C@H]1CC[C@@]2(C)C(=CC[C@@H]3[C@@H]2CC[C@]2(C)C(c4cccnc4)=CC[C@@H]32)C1` [abiraterone-acetate] (10 µM), in experiment [1], the morphology score is -0.0503. In addition, in experiment [2], the SARS-CoV-2 infection rate was 112% (inactive).

In experiment [1], `CCC[C@H](N[C@@H](C)C(=O)N1[C@H](C(=O)O)C[C@@H]2CCCC[C@@H]21)C(=O)O` [perindoprilat] (10 µM) came in with a morphology score of 0.276. Also, the SARS-CoV-2 infection rate in experiment [2] is 104% (inactive).

In experiment [1], `c1cc(Cc2cnc[nH]2)ccn1` [immethridine] (10 µM) came in with a morphology score of 0.158. For the same compound, in experiment [2], the SARS-CoV-2 infection rate was 109% (inactive).

As for `CCCCOc1cc(C(=O)OCCN(CC)CC)ccc1N` [oxybuprocaine] (10 µM), the morphology score in experiment [1] came out at 0.0894. Further, the SARS-CoV-2 infection rate in experiment [2] is 114% (inactive).

Turning to `C[C@@H](O)[C@H]1C(=O)N2C(C(=O)O)=C(S[C@@H]3CN[C@H](CNS(N)(=O)=O)C3)[C@H](C)[C@H]12` [doripenem] (10 µM), the morphology score in experiment [1] was 0.131. Also, the SARS-CoV-2 infection rate in experiment [2] is 100% (inactive).

Compound `Cc1cc(=O)[nH]c(=S)[nH]1` [methylthiouracil] (10 µM) returned a morphology score in experiment [1] of 0.0905. Also, in experiment [2], the SARS-CoV-2 infection rate is 104% (inactive).

`COc1ccc2cc1Oc1cc3c(cc1OC)CC[N+](C)(C)[C@H]3Cc1ccc(cc1)Oc1c(OC)c(OC)cc3c1[C@@H](C2)[N+](C)(C)CC3` [metocurine] (10 µM): the morphology score in experiment [1] is 0.103. Also, in experiment [2], the SARS-CoV-2 infection rate is 104% (inactive).

In experiment [1], `COc1cc(NS(=O)(=O)c2ccc(N)cc2)ncn1` [sulfamonomethoxine] (10 µM) returned a morphology score of 0.102. Also, the SARS-CoV-2 infection rate in experiment [2] is 89.5% (inactive).

As to `CC1(C)O[C@@H]2C[C@H]3[C@@H]4CCC5=CC(=O)C=C[C@]5(C)[C@H]4[C@@H](O)C[C@]3(C)[C@]2(C(=O)CO)O1` [desonide] (10 µM), in experiment [1], the morphology score is 0.0066. Besides, the SARS-CoV-2 infection rate in experiment [2] is 107% (inactive).

`COCC(=O)Nc1c(I)c(C(=O)NCC(O)CO)c(I)c(C(=O)N(C)CC(O)CO)c1I` (stereo not given) [iopromide] (10 µM): in experiment [1], the morphology score was -0.11. Besides, the SARS-CoV-2 infection rate in experiment [2] was 106% (inactive).

In experiment [1], `CCCCCCCC/C=C\CCCCCCCC(=O)N[C@@H](CO)Cc1ccc(O)cc1` (10 µM) displayed a morphology score of 0.123. Further, the SARS-CoV-2 infection rate in experiment [2] was 104% (inactive).

In experiment [1], `Nc1ccncc1N` [amifampridine] (10 µM) displayed a morphology score of 0.0643. Besides, the SARS-CoV-2 infection rate in experiment [2] is 92% (inactive).

`CCOC(=O)[C@H](CCc1ccccc1)N[C@@H](C)C(=O)N1CCC[C@H]1C(=O)O` [enalapril] (10 µM) returned a morphology score in experiment [1] of 0.198. In experiment [2], the SARS-CoV-2 infection rate is 96.5% (inactive).

In experiment [1], `CN(c1nccc(=O)[nH]1)C1CCN(c2nc3ccccc3n2Cc2ccc(F)cc2)CC1` [mizolastine] (10 µM) showed a morphology score of 0.211. Further, in experiment [2], the SARS-CoV-2 infection rate was 106% (inactive).

Compound `CC(=O)Nc1ccc(S(=O)(=O)Nc2ccc([N+](=O)[O-])cc2)cc1` [sulfanitran] (10 µM) showed a morphology score in experiment [1] of -0.126. Also, the SARS-CoV-2 infection rate in experiment [2] was 108% (inactive).

For `NS(=O)(=O)c1cc(Cl)c(Cl)c(S(N)(=O)=O)c1` [diclofenamide] (10 µM), the morphology score in experiment [1] came to 0.298. In addition, the SARS-CoV-2 infection rate in experiment [2] was 84.5% (inactive).

For the compound `c1ccc2c(c1)sc1ccccc12` [dibenzothiophene] (10 µM), in experiment [1], the morphology score amounted to 0.0443. The SARS-CoV-2 infection rate in experiment [2] was 105% (inactive).

Regarding `COCC1(CO)C(=O)C2CCN1CC2` (stereo not given) (10 µM), the morphology score in experiment [1] amounted to 0.212. In experiment [2], the SARS-CoV-2 infection rate was 80.5% (inactive).

`O=C(NO)C1(CS(=O)(=O)c2ccc(Oc3ccc(Cl)cc3)cc2)CCOCC1` (10 µM) gave a morphology score in experiment [1] of 0.0418. Besides, the SARS-CoV-2 infection rate in experiment [2] is 98.5% (inactive).
